In PubChem BioAssay (Tox21) one finds Potency and outcome data, which are given here for 15 compounds.

The nature of assay [1]: qHTS assay to identify small molecule antagonists of the glucocorticoid receptor (GR) signaling pathway - cell viability counter screen (AID 720693). Further: nearly all actives have a fitted effect of over 55% in size. Further: potency means the concentration at half of the fitted maximal effect.
Assay [2] is described as follows: qHTS assay for identifying genotoxic compounds that show differential cytotoxicity against isogenic chicken DT40 cell lines with known DNA damage response pathways - wild type cell line (AID 743012). Further: nearly all actives have a fitted effect of over 60% in size. Further: potency means the concentration at half of the fitted maximal effect. An outline of the steps: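 Wild type DT40, 300 cells/well, ~0.5 h settle at 37 C/5% CO2; compounds in DMSO added by pintool; 40 h at 37 C/5% CO2; CellTiter-Glo, 30 min RT; luminescence.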

A short description of assay [3]: qHTS assay for identifying genotoxic compounds that show differential cytotoxicity against isogenic chicken DT40 cell lines with known DNA damage response pathways - Rev3 mutant cell line (AID 743014). Further: nearly all actives have a fitted effect of over 55% in size. Further: potency means the concentration at half of the fitted maximal effect.
Assay [4] is described as follows: qHTS assay for identifying genotoxic compounds that show differential cytotoxicity against isogenic chicken DT40 cell lines with known DNA damage response pathways - Rad54/Ku70 mutant cell line (AID 743015). Further: nearly all actives have a fitted effect of over 60% in size. Further: potency means the concentration at half of the fitted maximal effect.
Assay [5] is described as follows: qHTS assay to identify small molecule antagonists of the androgen receptor (AR) signaling pathway - cell viability counter screen (AID 743033; further: nearly all actives have a fitted effect of over 45% in size; further: potency means the concentration at half of the fitted maximal effect).
Assay [6] concerns the target Androgen receptor (Homo sapiens) (UniProt P10275). Nature of the assay: qHTS assay to identify small molecule antagonists of the androgen receptor (AR) signaling pathway (AID 743035; active means well fitted inhibition curve with a large enough effect in the signal ratio in the repeat runs, not every such curve was filed as active; inconclusive means weak or mixed curves, or effect the other way; inactive means no such curve, though single readings can be large or run the other way; the % refers to the signal ratio; further: potency means the concentration at half of the fitted maximal effect). The essentials:
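Fluorescence from a beta-lactamase FRET substrate (LiveBLAzer B/G, 2 h, room temperature) measured inhibition of R1881-stimulated signaling in GeneBLAzer AR-UAS-bla HEK293 cells exposed to compound for 16 h at 37C.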

For assay [7] the target is unchanged. Nature of the assay: qHTS assay to identify small molecule agonists of the androgen receptor (AR) signaling pathway using the MDA cell line (AID 743040; further: nearly all actives have a fitted effect of over 20% in size). The essentials:
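After a 5 h incubation at 37C and 0% CO2, MDA-kb2 reporter cells were dosed with compounds in DMSO and kept 16 h under the same conditions. Luciferase activity was then read as luminescence with ONE-Glo.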

For assay [8] the target is unchanged. Nature of the assay: qHTS assay to identify small molecule antagonists of the androgen receptor (AR) signaling pathway using the MDA cell line (AID 743042; further: nearly all actives have a fitted effect of over 55% in size; further: potency means the concentration at half of the fitted maximal effect). The essentials: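 Antagonist mode: compounds plus R1881 agonist added to MDA-kb2 AR-luc cells, incubated 16 h at 37C. Luciferase reporter luminescence quantified, with multiplexed CellTiter-Fluor readout for cell viability.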

The nature of assay [9]: qHTS assay to identify small molecule antagonists of the thyroid receptor (TR) signaling pathway - cell viability counter screen (AID 743064). Further: nearly all actives have a fitted effect of over 50% in size. Further: potency means the concentration at half of the fitted maximal effect. An outline of the steps:
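CellTiter-Fluor readout, 30 min at 37 °C/5% CO2, following 23.5 h incubation of GH3.TRE-Luc cells with test compound and 1 nM T3 (final).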

A short description of assay [10]: qHTS assay to identify small molecule antagonists of the thyroid receptor (TR) signaling pathway (AID 743065). Further: nearly all actives have a fitted effect of over 55% in size. Further: potency means the concentration at half of the fitted maximal effect. An outline of the steps: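 Antagonism measured as loss of luciferase signal in GH3 cells stably carrying a TRE-luciferase reporter, co-treated with compound and T3 (1 nM final) for 23.5 h at 37 C. Viability was read in the same well by CellTiter-Fluor.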

Assay [11] relates to thyroid hormone receptor (rat, GH3 cells). Nature of the assay: qHTS assay to identify small molecule agonists of the thyroid receptor (TR) signaling pathway (AID 743066; calls by dose curve).
Assay [12] concerns the target Estrogen receptor (Homo sapiens) (UniProt P03372). Put plainly: qHTS assay to identify small molecule antagonists of the estrogen receptor alpha (ER-alpha) signaling pathway (AID 743069; active means well fitted curve in the direction sought with a large enough effect in the signal ratio in the repeat runs, not every such curve was filed as active; inconclusive means weak or mixed curves, or effect the other way; inactive means no such curve, though single readings can be large or run the other way; the % refers to the signal ratio; further: potency means the concentration at half of the fitted maximal effect). The essentials:
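Compound effects are measured against 17beta-estradiol stimulation in HEK293 cells with a UAS-controlled beta-lactamase reporter for ER-alpha. Exposure lasts 18 hr at 37C; LiveBLAzer B/G FRET substrate follows for 2 hr at room temperature.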

Assay [13] can be described thus: qHTS assay to identify small molecule antagonists of the estrogen receptor alpha (ER-alpha) signaling pathway - cell viability counter screen (AID 743074; calls by dose curve;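 further: HEK293 cells carrying ER-alpha-UAS-bla reporter stimulated with 17beta-estradiol; nearly all actives have a fitted effect of over 45% in size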; further: potency means the concentration at half of the fitted maximal effect).
Assay [14] can be described thus: qHTS assay to identify small molecule antagonists of the estrogen receptor alpha (ER-alpha) signaling pathway using the BG1 cell line (AID 743080; calls by dose curve;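 further: BG1 cells stimulated with 17beta-estradiol alongside compound; nearly all actives have a fitted effect of over 25% in size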; further: potency means the concentration at half of the fitted maximal effect). An outline of the steps:
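Readout is ONE-Glo luminescence, taken 30 min at room temperature after reagent addition, preceded by a CellTiter-Fluor viability read; BG1-Luc-4E2 cells had received compound and 17beta-estradiol for 21.5 h at 37 C.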

Assay [15] can be described thus: qHTS assay to identify small molecule antagonists of the estrogen receptor alpha (ER-alpha) signaling pathway using the BG1 cell line - cell viability counter screen (AID 743081).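 Further: compound given together with 17beta-estradiol as the ER stimulus; nearly all actives have a fitted effect of over 45% in size.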 Further: potency means the concentration at half of the fitted maximal effect.
A short description of assay [16]: qHTS assay to identify small molecule antagonists of the androgen receptor (AR) signaling pathway using the MDA cell line - cell viability counter screen (AID 743041; further: nearly all actives have a fitted effect of over 45% in size; further: potency means the concentration at half of the fitted maximal effect). An outline of the steps: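 R1881-driven MDA-kb2 AR-luc cells, 3,000/well, were dosed with library compounds for 16 h; cell health came from CellTiter-Fluor fluorescence in the reporter wells.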
Assay [17] concerns the target Estrogen receptor (Homo sapiens) (UniProt P03372). Nature of the assay: qHTS assay to identify small molecule agonists of the estrogen receptor alpha (ER-alpha) signaling pathway (AID 743075; calls by dose curve).
Assay [18] has the same target. Put plainly: qHTS assay to identify small molecule agonists of the estrogen receptor alpha (ER-alpha) signaling pathway using the BG1 cell line (AID 743079). Further: nearly all actives have a fitted effect of over 20% in size. Further: potency means the concentration at half of the fitted maximal effect.
The target in a further assay is Aromatase (Homo sapiens) (UniProt P11511). Put plainly: qHTS assay to identify aromatase inhibitors (AID 743083). Further: nearly all actives have a fitted effect of over 55% in size. Further: potency means the concentration at half of the fitted maximal effect.
Chain of Aromatase (Homo sapiens) (P11511 whole entry, looked up): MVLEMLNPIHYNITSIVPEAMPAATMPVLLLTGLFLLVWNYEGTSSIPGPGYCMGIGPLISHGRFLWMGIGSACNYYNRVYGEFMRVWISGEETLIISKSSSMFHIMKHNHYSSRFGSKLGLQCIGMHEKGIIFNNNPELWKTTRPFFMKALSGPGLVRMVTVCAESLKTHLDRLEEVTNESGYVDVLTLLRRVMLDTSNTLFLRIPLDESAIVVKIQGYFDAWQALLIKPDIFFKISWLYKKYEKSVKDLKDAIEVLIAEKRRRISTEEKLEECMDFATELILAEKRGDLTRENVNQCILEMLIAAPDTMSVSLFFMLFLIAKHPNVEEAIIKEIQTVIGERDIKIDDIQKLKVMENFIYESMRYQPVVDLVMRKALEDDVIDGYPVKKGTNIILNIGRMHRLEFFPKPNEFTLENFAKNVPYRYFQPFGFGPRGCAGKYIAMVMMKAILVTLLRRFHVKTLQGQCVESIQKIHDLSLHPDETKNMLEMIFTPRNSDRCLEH

“And” between values parts separate entries of the source, which are not always exact repeats. Equal values may be shown once. The source made the active and inactive calls. Unless noted, the call rests on the fitted dose curve; in most records, active means well fitted curve in the direction sought with a large enough effect in the repeat runs; inconclusive means weak or mixed curves; inactive means no such curve, though single readings can be large; an effect the other way counts as inactive or inconclusive.

Chain of Androgen receptor (Homo sapiens) (P10275 whole entry, looked up): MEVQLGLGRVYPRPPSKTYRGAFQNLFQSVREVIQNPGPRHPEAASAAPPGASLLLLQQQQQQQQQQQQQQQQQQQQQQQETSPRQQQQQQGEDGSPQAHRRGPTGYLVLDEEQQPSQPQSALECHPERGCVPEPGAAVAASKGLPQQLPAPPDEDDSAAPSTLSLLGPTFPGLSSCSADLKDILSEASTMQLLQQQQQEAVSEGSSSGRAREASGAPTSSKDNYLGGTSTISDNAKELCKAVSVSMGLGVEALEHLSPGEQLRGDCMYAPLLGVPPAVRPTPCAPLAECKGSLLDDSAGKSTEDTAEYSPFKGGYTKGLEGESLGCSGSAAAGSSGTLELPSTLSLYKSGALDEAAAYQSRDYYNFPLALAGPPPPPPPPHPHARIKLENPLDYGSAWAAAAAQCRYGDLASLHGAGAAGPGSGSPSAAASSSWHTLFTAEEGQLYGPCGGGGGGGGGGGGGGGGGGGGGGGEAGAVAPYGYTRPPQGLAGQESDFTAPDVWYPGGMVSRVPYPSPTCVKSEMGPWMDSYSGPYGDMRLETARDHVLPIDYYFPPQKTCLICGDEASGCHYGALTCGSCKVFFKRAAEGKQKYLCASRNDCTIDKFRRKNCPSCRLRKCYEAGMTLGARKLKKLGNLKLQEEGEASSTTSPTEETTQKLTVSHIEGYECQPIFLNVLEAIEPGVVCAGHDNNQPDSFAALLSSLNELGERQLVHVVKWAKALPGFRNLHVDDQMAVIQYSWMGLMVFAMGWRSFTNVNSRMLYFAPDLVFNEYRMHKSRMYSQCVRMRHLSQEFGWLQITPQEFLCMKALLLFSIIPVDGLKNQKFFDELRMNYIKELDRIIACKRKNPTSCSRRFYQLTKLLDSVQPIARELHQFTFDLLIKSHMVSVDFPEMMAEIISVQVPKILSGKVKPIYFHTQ
Chain of Estrogen receptor (Homo sapiens) (P03372 whole entry, looked up): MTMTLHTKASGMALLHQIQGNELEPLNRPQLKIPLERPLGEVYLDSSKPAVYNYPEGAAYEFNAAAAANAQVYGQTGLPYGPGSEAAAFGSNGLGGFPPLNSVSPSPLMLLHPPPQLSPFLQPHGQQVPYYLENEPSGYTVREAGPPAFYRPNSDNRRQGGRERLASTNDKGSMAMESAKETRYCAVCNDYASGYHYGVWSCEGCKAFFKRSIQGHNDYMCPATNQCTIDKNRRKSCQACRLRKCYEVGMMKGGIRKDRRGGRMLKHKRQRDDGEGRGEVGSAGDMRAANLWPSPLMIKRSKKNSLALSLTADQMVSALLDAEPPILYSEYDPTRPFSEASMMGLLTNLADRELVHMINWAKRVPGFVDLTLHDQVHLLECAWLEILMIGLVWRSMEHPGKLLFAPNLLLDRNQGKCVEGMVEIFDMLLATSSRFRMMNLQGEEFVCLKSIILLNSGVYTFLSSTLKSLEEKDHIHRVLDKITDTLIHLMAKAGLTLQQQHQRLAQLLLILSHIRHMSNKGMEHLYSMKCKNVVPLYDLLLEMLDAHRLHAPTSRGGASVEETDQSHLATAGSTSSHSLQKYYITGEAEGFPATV

Consider `COC(=O)N(C(=O)N1CO[C@@]2(C(=O)OC)Cc3cc(Cl)ccc3C2=N1)c1ccc(OC(F)(F)F)cc1`, for which the Potency result in assay [1], in assay [5], in [7], in assay [9], in assay [13] and in [14] was “inactive” throughout. In addition, the Potency entry in assay [15] was “inactive”. In addition, the Potency in [2] is 6.63 µM (active); in [3], 14.8 µM (active); in [4] it was 9.36 µM (active); in assay [6] it was 6.69 µM (active); in [8], 23.5 µM (active); in assay [10] it was 11.8 µM (active). For the same compound, in assay [12], the Potency is 47.3 µM [cytotoxic] (active). In addition, in assay [11], the result was inactive.

With `Clc1ccc(-c2ccc(Cl)c(Cl)c2Cl)c(Cl)c1Cl`, the Potency entry in assay [1], in assay [2], in assay [3], in assay [4], in assay [5] and in assay [16] was “inactive” in each case. Besides, the Potency result in [9], in [10], in [13], in assay [17], in assay [18] and in assay [14] was “inactive” in each case. The Potency entry (in assay [15]; with Aromatase (Homo sapiens)) was “inactive” throughout. In assay [11], the call was inactive.

Consider `Cc1cc(N=Nc2ccccc2C)ccc1N`, for which the Potency in assay [1] was 49 µM (active); in assay [2], 27.3 µM (active); in [3] it was 54.5 µM (active) and 48.6 µM (active); in assay [4] it was 27.3 µM (active) and 19.3 µM (active); in assay [6], 21.9 µM (active); in assay [9] it was 24.3 µM (active). In addition, the Potency was 7.7 µM (active) and 27.3 µM (active) in assay [10]; 24.3 µM (active) and 27.3 µM (active) in assay [15]. Also, the Potency result (in assay [5]; in assay [7]; in assay [8]; in assay [13]; with Aromatase (Homo sapiens)) was “inactive” throughout. The compound was classed as inactive in [11].

Turning to `CC1(C)C(/C=C(\Cl)C(F)(F)F)C1C(=O)OC(C#N)c1cccc(Oc2ccccc2)c1` (stereo not given), the Potency entry in [1], in assay [2], in [3], in assay [4], in [5] and in assay [9] was “inactive” in each case. The Potency result (in assay [10]; in [13]; in [15]; in the assay with Aromatase (Homo sapiens)) was “inactive” in each case. The compound was called inactive in assay [11].

In the case of `CCCCCCCCCCCCCCCC[N+](C)(C)C`, the Potency was 23.9 µM (active) and 26.6 µM (active) and 34.7 µM (active) in assay [1]; 473 nM (active) and 934 nM (active) and 969 nM (active) in assay [2]; 596 nM (active) and 417 nM (active) and 770 nM (active) in assay [3]; 841 nM (active) and 1.05 µM (active) and 969 nM (active) in [4]; 21.1 µM (active) and 27.5 µM (active) in assay [5]; 61.1 µM (active) in assay [16]. The Potency in assay [9] is 9.44 µM (active) and 20.9 µM (active) and 13.7 µM (active); in [13] it was 21.3 µM (active) and 4.72 µM (active) and 49 µM (active); in the assay with Aromatase (Homo sapiens) it was 16.8 µM (active) and 11.8 µM (active) and 30.6 µM (active). In assay [15], the Potency entry was “inactive”.

`O=[N+]([O-])c1cc(C(F)(F)F)c(Cl)c([N+](=O)[O-])c1Cl`: the Potency in assay [1] is 12.3 µM (active); in [2], 0.386 µM (active); in assay [3], 0.486 µM (active); in [4], 0.386 µM (active); in assay [5], 21.9 µM (active); in [9], 0.611 µM (active). The Potency is 0.386 µM (active) in assay [10], 54.9 µM (active) in assay [13], 61.1 µM (active) in assay [15] and 1.22 µM (active) with Aromatase (Homo sapiens).

Take `Clc1ccc(C(Cl)(Cl)Cl)c(Cl)c1`: the Potency entry in [1], in [2], in [3], in assay [4], in assay [5] and in assay [16] was “inactive” each time. Moreover, the Potency result in [9], in assay [10], in assay [13] and in [15] was “inactive” in each case. Besides, the compound was called inactive in assay [11].

As to `c1ccc2c(c1)OCC(C1=NCCN1)O2` (stereo not given), the Potency result in [1], in [5], in assay [13], in assay [17], in [14] and in [15] was “inactive” throughout. Further, the Potency in assay [2] was 5.31 µM (active); in assay [3], 7.5 µM (active); in [4] it was 8.41 µM (active); in [9], 7.5 µM (active); in assay [10] it was 7.5 µM (active); with Aromatase (Homo sapiens), 26.6 µM (active).

For `CCOP(=S)(OCC)OC(Cl)C(Cl)(Cl)Cl` (stereo not given), the Potency result in [1], in [2], in [3], in assay [4], in [5] and in [16] was “inactive” in each case. Moreover, the Potency result in [9], in assay [13] and in [15] was “inactive” in each case. Moreover, in [11], the compound was called inactive.

Regarding `Oc1ccc(C(=C(Cl)Cl)c2ccc(O)cc2)cc1`, the Potency result in assay [1], in [2], in assay [3], in [4], in assay [5] and in assay [9] was “inactive” throughout. Further, the Potency result (in assay [14]; in [15]; with Aromatase (Homo sapiens)) was “inactive” in each case. Further, the result in assay [11] was inactive. Moreover, the figures for the Potency in assay [12] and in assay [18] were 48.9 µM [inconclusive] (active) and 0.243 µM (active), respectively.

Take `Clc1ccc(CO/N=C(\Cn2ccnc2)c2ccc(Cl)cc2Cl)c(Cl)c1`: the Potency result in [1], in [5], in assay [16] and in assay [15] was “inactive” each time. Also, the Potency is 13.3 µM (active) in assay [2]; 26.6 µM (active) in assay [3]; 21.1 µM (active) in [4]; 11.9 µM (active) in assay [14]; 2.66 µM (active) in the assay with Aromatase (Homo sapiens).

Consider `ClC(Cl)=C(Cl)Cl`, for which the Potency entry in assay [1], in [2], in [3], in assay [4], in [5] and in [16] was “inactive” in each case. Besides, the Potency entry (in [9]; in assay [10]; in assay [13]; in [15]; with Aromatase (Homo sapiens)) was “inactive” in each case. Also, in assay [11], the call was inactive.

On to `CCCOCC(=Nc1ccc(Cl)cc1C(F)(F)F)n1ccnc1`, for which the Potency was 15.5 µM (active) in assay [1]; 4.32 µM (active) in assay [2]; 4.32 µM (active) in assay [3]; 4.32 µM (active) in assay [4]; 12.3 µM (active) in [5]; 61.1 µM (active) in [16]. Besides, the Potency in assay [9] is 7.69 µM (active); in assay [10], 7.69 µM (active); with Aromatase (Homo sapiens), 0.0153 µM (active).

For the compound `O=[N+]([O-])c1ccc(Oc2ccc(C(F)(F)F)cc2[N+](=O)[O-])cc1`, the Potency entry in assay [1], in assay [5], in assay [16], in assay [9], in assay [12] and in [13] was “inactive” each time. Further, the Potency entry (in assay [17]; in [15]; in the assay with Aromatase (Homo sapiens)) was “inactive” each time. The Potency is 19.3 µM (active) in assay [2], 17.2 µM (active) in [3] and 24.3 µM (active) in [4]. In addition, the result in assay [11] was inactive.

Consider `Clc1ccc(C(c2ccc(Cl)cc2)C(Cl)(Cl)Cl)cc1`, for which the Potency entry (in [1]; in [5]; in assay [16]; in [13]; in assay [15]; with Aromatase (Homo sapiens)) was “inactive” each time. Moreover, the Potency in assay [2] was 18.8 µM (active) and 24.3 µM (active); in [3], 10.6 µM (active) and 7.75 µM (active) and 6.86 µM (active); in assay [4], 23.7 µM (active) and 19.3 µM (active); in assay [9], 18.8 µM (active) and 30.9 µM (active) and 30.6 µM (active); in assay [10] it was 18.8 µM (active) and 30.9 µM (active) and 24.3 µM (active). Further, in assay [11], the compound was called inactive.
